In the library only some 9.6% were active in any assay of this set; here they are far more common.
Lmaj promast – Leishmania major promastigote growth inhibition, primary screen; 9% of 200,000 active; Leishmania major promastigotes, resazurin fluorescence viability; inhibition, % at 10 µM; in the data active = inhibition above about 50%;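 note: promastigotes grown with compound for 44 hours at 28 °C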
HCT116 bCat-KO – primary screen for growth suppressors in beta-catenin knockout HCT116 cells (colon tumor, human); HCT116 beta-catenin knockout viability, CellTiter-Glo, 60 h; hits give low values; viability, % at 10 µM; 1.5% of 140,000 active;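 active = viability at or under a set limit, the compound median less 4 SD, cut at about 6% in these data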
Autophagy HCS – autophagy modulators in MEF cells, primary screen, imaging, high-content, MEF GFP-LC3 | AID 463193, 2010 | 0.98% of 190,000 active | MEF GFP-LC3 puncta imaging; test concentration mostly 10 µM | calls only at 10 µM (by protocol);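 active = percentage of spot-positive cells more than 3 SD above its plate mean, without a fluorescence outlier flag or 80% toxicity; inconclusive = no clear call, values can overlap the other calls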
HCT116 PTEN-null – growth suppression of PTEN-null HCT116, primary screen, cell-based, CellTiter-Glo; HCT116 PTEN-null viability, 60 h; hits give low values; viability, % at 10 µM; 1.2% of 140,000 active; AID 827, 2007;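 active = viability at or below a set limit, 4 SD under the median of all tested compounds, cut at about 3.7% in these data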;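 note: PTEN knockout HCT116 line with beta catenin targeted HCT116 as companion control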
Ins promoter up – insulin promoter activators in MIN6 cells, imaging, high-content screening, mouse beta cells; AID 1625, 2009; MIN6 insulin promoter-GFP reporter; hits give high values; 0.3% of 190,000 active; z-score at 5 µM;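 active = z-score above 3 at 5 µM with at least 500 cells counted in the well; inconclusive = wells under 500 cells, flagged as cytotoxic or low count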
INS promoter inh – inhibitors of insulin promoter-driven GFP, primary screen, imaging, TRM-6 cells (human fetal islet line), eGFP reporter, cell count; reporter expression induced with tamoxifen; inhibition, % at 2 µM; AID 1273, 2008; 0.9% of 130,000 active;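 active = inhibition above the mean plus 3 SD, with well images judged a real hit on visual review, cut at about 60% in these data, passing the limit was not always enough; inconclusive = inhibition over the cutoff but images rejected on review; inactive = inhibition not above the cutoff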
A number is an active result; – = inactive; ? = inconclusive; · = no result shown; + = active, no number.

SMILES | Lmaj promast | HCT116 bCat-KO | Autophagy HCS | HCT116 PTEN-null | Ins promoter up | INS promoter inh
C/C=C/c1ccc(OCCN2CCc3ccccc3C2)c(OC)c1 | – | – | – | – | – | –
OC(COCC(F)(F)C(F)(F)C(F)(F)C(F)F)Cn1c2ccc(Cl)cc2c2cc(Cl)ccc21 (centres undefined) | – | 2.2 | – | 1.7 | – | ·
S=C1NC2(CCCCC2)NN1c1ccccc1 | 81 | · | – | · | – | ·
Cc1cc2c3c(c1)C1(SCC(=O)N1c1ccc(F)cc1)C(=O)N3C(C)(C)CC2C (centres undefined) | 61.1 | – | – | – | – | –
CCOC(=O)C1=NNC2(c3ccc(C)cc3)C(=O)N(c3ccccc3)C(=O)C12 (centres undefined) | · | · | · | · | – | ·
CCN1C(=O)c2cccc3c(S(=O)(=O)NCc4ccccn4)ccc1c23 | 65 | – | – | – | – | –
CC1CN(CCCOc2ccc([N+](=O)[O-])cc2)CC(C)O1 (centres undefined) | 91 | – | – | – | – | –
CC(=O)Nc1ccc(/C=C2\Sc3ccccc3C2=O)cc1 | · | · | · | · | – | ·
CCOc1ccc2nc(SCC(=O)N3CCCCCC3)c(C#N)cc2c1 | 64 | – | – | – | – | –
c1csc(CNc2nc(-c3cccs3)nc3ccccc23)c1 | 83 | · | – | · | – | –
Cc1cccc(NC(=O)CSc2nnc(-c3ccccc3Br)o2)c1C | – | – | – | – | – | ·
CN1C(=S)N(c2cccnc2)C(=O)/C1=C\c1ccc(N(C)C)cc1 | – | · | – | · | · | –
CSc1nsc(SCC(=O)Nc2nc3ccccc3s2)n1 | 63 | – | – | – | – | –
CCN(CC)c1ccc(C=Nc2cc(C)ccc2C)c(O)c1 | – | – | – | – | – | –
COc1ccc(N2C(=O)CSC23C(=O)N2c4c(cccc43)C(C)=CC2(C)C)cc1 (centres undefined) | 100 | – | – | – | – | –
CCOC(=O)C1=C(C)NC2=C(C(=O)c3ccccc32)C1c1ccc(O)cc1 (centres undefined) | – | – | – | – | – | –
CC(=O)c1cnc2c(-c3ccc(Cl)cc3)c(C)nn2c1C | – | – | – | – | – | –
COc1ccc(-n2c(O)c(/C=N/NS(=O)(=O)c3ccc(C)cc3)c3ccccc3c2=O)cc1OC | – | – | – | – | – | –
COc1ccc(O)c(CN2CCN(C/C=C/c3ccccc3)CC2)c1 | 85 | – | – | – | – | –
CCc1ccc(N(C)S(=O)(=O)c2ccc3[nH]cc(C(=O)NCCN4CCOCC4)c(=O)c3c2)cc1 | – | – | – | – | – | –
O/N=C/c1ccc(OCc2ccccc2)c(Br)c1 | 57 | – | – | – | – | –
Cc1ccc(C)c2c1c1ccccc1n2C | · | · | · | · | – | ·
Cc1ccsc1/C=N/NC(=O)c1ccc(Cn2cc(Br)cn2)o1 | – | – | + | – | – | –
O=C(OCC(=O)N1CCCC1)c1ccc(S(=O)(=O)Nc2ccccc2)cc1 | – | · | – | · | – | ·
N#C/C(=C(/O)CN1CCCC1)c1nc(-c2ccccc2)cs1 | · | · | · | · | – | ·
SMILES | Lmaj promast | HCT116 bCat-KO | Autophagy HCS | HCT116 PTEN-null | Ins promoter up | INS promoter inh
O=C(CCC(=O)c1cccs1)OCc1nc2ccccc2s1 | – | – | – | – | – | –
Cc1ccc(S(=O)(=O)Nc2ccc(=O)n(Cc3ccc(Cl)c(Cl)c3)c2)cc1 | – | – | – | – | 3.26 | –
COc1cc(/C=c2\sc3nc(-c4ccncc4)nn3c2=O)ccc1OC(C)=O | – | – | – | – | – | –
Cc1ccccc1NC(=O)N(CCc1nc2ccccc2[nH]1)Cc1ccccc1 | 58 | – | – | – | – | –
COc1ccc(OC)c(NC(=O)c2ccc3c(=O)n(CCc4ccccc4)c(=S)[nH]c3c2)c1 | – | – | + | – | – | ·
Cc1cccc(NC(=S)NCCC(c2ccccc2)c2ccccc2)c1 | 97 | – | – | – | – | –
CN(C(=O)CC(=O)Nc1ccc(Cl)c(Cl)c1)c1ccccc1 | – | · | – | · | – | –
O=S(=O)(NC1=NCCCCC1)c1ccc(F)cc1 | · | · | · | · | – | ·
CC(C)OC(=O)c1c(NC(=O)c2cccs2)sc2c1CCCC2 | – | – | – | – | – | ·
Cc1ccc2c(c1)c1c(n2CC(O)CNC2CCCCC2)CCCC1 (centres undefined) | 101 | · | – | · | – | ·
COc1ccc(-n2c(C)cc(/C=N/Nc3nc(N4CCOCC4)nc(N4CCOCC4)n3)c2C)cc1 | 98 | – | – | – | – | –
COC(=O)C1C(c2ccc(Br)cc2)Nc2nnc(C(F)(F)F)n2C1(C)O (centres undefined) | – | · | – | · | – | –
N#Cc1nnn(-c2cc(Cl)cc(Cl)c2)c1N | · | · | · | · | – | ·
O=C(NC(=S)Nc1ccc(N2CCOCC2)cc1)c1cncc(Br)c1 | – | – | – | – | – | 67
CCS(=O)(=O)Nc1cc(-c2nc3cccnc3s2)ccc1C | – | – | – | – | – | ·
CCn1c(-c2ccc(N)cc2)nc2ccccc21 | – | – | – | – | – | ·
COc1ccc(C(=O)Nc2cccc(C(=O)N3CCCC3)c2)cc1 | – | – | – | – | · | –
O=C(CS(=O)(=O)Cc1ccccc1)N1CCN(Cc2ccc3c(c2)OCO3)CC1 | 69.0 | – | – | – | – | –
O=C(N/N=C/c1ccc[nH]1)c1cc(-c2ccc(Cl)cc2)nc2ccccc12 | 89.6 | · | – | · | – | ·
N#C/C(=C\c1ccncc1)c1nc2ccccc2[nH]1 | 59 | · | – | · | – | ·
Oc1ccccc1Nc1nc(NCc2ccco2)c2ccccc2n1 | · | · | · | · | – | ·
COc1ccc(C(=O)COC(=O)CN2C(=O)C3C4C=CC(C5CC45)C3C2=O)cc1 (centres undefined) | – | – | – | – | – | ·
O=C(N/N=C/c1ccc(Cl)cc1)c1cc(-c2cccnc2)nc2ccccc12 | 97.9 | · | – | · | – | –
O=C(Oc1cccnc1)c1cccc(Cl)c1 | – | – | – | – | – | –
CN(C(=O)c1ccccc1C(=O)c1ccccc1)C1CCS(=O)(=O)C1 (centres undefined) | – | – | – | – | – | ·
O=C(Nc1cnn(Cc2ccc(Cl)c(Cl)c2)c1)c1nc2ncccn2n1 | – | – | – | – | – | –
Cn1c(OCc2ccc3c(c2)OCO3)nc2c1c(=O)n(Cc1cccc(Cl)c1)c(=O)n2C | – | · | – | · | · | –
CCCCCN(C(=O)NC(=O)Nc1ccc(C)cc1)S(=O)(=O)c1ccccc1 | – | – | – | – | – | ·
Cc1cc(N)n2ncc(-c3ccccc3)c2n1 | – | – | – | – | – | 87
Clc1ccc2[nH]c3c(NCCCN4CCOCC4)ncnc3c2c1 | – | 5.0 | – | – | – | ·

Bioassay records: PubChem BioAssay, several laboratories
